# IL1B secr inh – inhibitors of inflammasome signaling (IL-1 beta secretion) | THP-1 LPS/ATP IL-1B secretion, AlphaLISA, 16 h; active compounds read low | actives 4.7% (n = 360,000) | AID 743279 | activity change, % at 57.5 µM; in the data active = activity change below about -50%; inconclusive = mostly about -30% to -49%
#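 THP-1 cells pretreated 1 hr with compounds (up to 57.5 uM final), then stimulated with LPS (250 ng/mL final) plus ATP (1.25 mM final); secreted IL-1B measured by AlphaLISA after 16 hr, decreased signal indicating inhibition.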
# ALOX12 inh – ALOX12 (human) lipoxygenase inhibition. AID 1671190. actives 1.1% (n = 580,000). purified 12hLO, xylenol orange hydroperoxide absorbance. Potency, µM (series often up to 108 µM), for inactives: at the highest dose activity change, negative = inhibition, most hits filed as inhibitors; also: potency is read from the fitted curve at half-maximal effect
# Target sequence (P18054 whole entry, looked up): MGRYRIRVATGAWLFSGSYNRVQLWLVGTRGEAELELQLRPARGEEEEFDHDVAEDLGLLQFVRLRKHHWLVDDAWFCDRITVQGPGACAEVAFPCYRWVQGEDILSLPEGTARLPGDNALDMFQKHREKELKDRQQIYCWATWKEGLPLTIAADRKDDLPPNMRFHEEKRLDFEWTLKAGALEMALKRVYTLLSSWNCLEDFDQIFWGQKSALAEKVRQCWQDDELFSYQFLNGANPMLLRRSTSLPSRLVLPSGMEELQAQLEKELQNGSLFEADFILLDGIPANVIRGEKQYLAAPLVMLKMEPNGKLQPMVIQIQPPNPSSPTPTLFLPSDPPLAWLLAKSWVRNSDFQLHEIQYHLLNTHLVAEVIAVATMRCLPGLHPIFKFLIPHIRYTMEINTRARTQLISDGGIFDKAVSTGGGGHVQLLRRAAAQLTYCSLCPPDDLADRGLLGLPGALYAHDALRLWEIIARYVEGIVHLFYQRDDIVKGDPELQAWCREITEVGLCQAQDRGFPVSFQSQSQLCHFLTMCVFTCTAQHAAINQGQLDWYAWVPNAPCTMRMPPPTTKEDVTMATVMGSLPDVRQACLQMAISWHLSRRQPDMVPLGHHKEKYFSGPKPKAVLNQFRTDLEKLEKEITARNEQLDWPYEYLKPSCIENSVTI
#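 Purified human 12hLO at 150 nM in 25 mM Hepes, 0.01% Triton X-100, pH 7.0, preincubated 15 min at room temperature with compound. Reaction started with 40 uM arachidonic acid, 30 min at room temperature. Hydroperoxide measured by Fe-xylenol orange, 573/405 nm absorbance ratio.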
# HT1080 IDH1KD tx – toxicity to HT-1080 IDH1 knockdown cells (counter line); HT-1080 IDH1 knockdown viability, ATP luminescence, 48 h; Potency, µM (titrated, usually from 46.1 µM), inactives show at the top dose activity, negative = toxicity, hits mostly cytotoxic; actives 2% (n = 360,000); AID 686971;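 also: potency is read from the fitted curve at half-maximal effect; 0% = DMSO wells and -100% = cell-free medium wells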
#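 In this qHTS, HT-1080 cells depleted of IDH1 are exposed for 48 h at 37 °C to compound titrations. Toxicity is scored from CellTiter-Glo luminescence, with DMSO as full viability and medium alone as none.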
# HT1080-NT tox – kills 2HG-producing HT-1080-NT fibrosarcoma cells; HT-1080-NT fibrosarcoma viability, CellTiter-Glo ATP luminescence, 48 h; Potency, µM (top dose mostly 46.1 µM), for inactives: at the highest dose activity, negative = less viability, most hits filed as cytotoxic; actives 1.6% (n = 360,000);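 also: NT is the 2HG producing partner of a matched IDH1 knockdown line; potency is read from the fitted curve at half-maximal effect; 0% = DMSO-treated cells and -100% = media-only wells without cells; nearly all actives have a fitted effect of over 55% in size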
#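 Luminescent CellTiter-Glo readout after 48 hours of compound exposure at 37 degrees C defined viability of HT-1080-NT cells. Activity was normalized to DMSO wells and cell-free media wells; concentration-response curves were fitted and assigned curve classes.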
# TDP1 cell CPT – growth inhibition of DT40 Tdp1-/-;hTDP1 cells with camptothecin (screen for TDP1 inhibitors). chicken DT40 Tdp1-/-;hTDP1 cells + 20 nM CPT, ATP luminescence, 48 h. Potency, µM (titrated, usually from 46.2 µM), for inactives: at the top dose activity change, negative = growth inhibition, actives largely listed as inhibitors. actives 12% (n = 420,000). AID 686979; also: potency is read from the fitted curve at half-maximal effect; nearly all actives have a fitted effect of over 55% in size
#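 Chicken DT40 Tdp1-/- cells stably complemented with human TDP1 were seeded at 400 cells/well in medium containing 20 nM camptothecin, exposed to pin-transferred compounds, and grown at 37 °C for at least 48 hr. Viability was read as ATP luminescence.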
# TDP1 cell noCPT – qHTS for Inhibitors of human tyrosyl-DNA phosphodiesterase 1 (TDP1): qHTS in cells in absence of CPT; DT40 Tdp1-/- hTDP1 cells, no CPT, ATP luminescence, 48 h; Potency, µM (series often up to 46.2 µM), inactives show at the highest dose activity change, negative = growth inhibition, most hits filed as inhibitors; actives 15% (n = 420,000); AID 686978, 2013; also: potency is read from the fitted curve at half-maximal effect; nearly all actives have a fitted effect of over 55% in size
#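 No-CPT arm: Tdp1-/-;hTDP1 DT40 cells (400/well) plus compounds, incubated ≥48 hr at 37 °C. Readout CellTiter-Glo luminescence.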
# * = called active by the depositor; u = inconclusive; x = not tested or not shown; [ ] = remark or other dose. The sample as a whole holds a higher share of hits than the screen did. Unless noted, calls follow the shape of the dose curve; as a rule, active = well fitted curve in the direction sought with a large enough effect; inconclusive = small, poorly fitted or top-dose-only effect, or another doubt; inactive = no such curve, though single readings can be large; an effect the other way counts as inactive or inconclusive. Unless noted, % is scaled to controls: 0 for no effect and ±100 for the full control effect.
SMILES,IL1B secr inh,ALOX12 inh,HT1080 IDH1KD tx,HT1080-NT tox,TDP1 cell CPT,TDP1 cell noCPT
O=C(CNS(=O)(=O)c1cccs1)N1CCN(c2cccc(C(F)(F)F)c2)CC1,x,-22%,x,x,16µM*,21µM*
CCOc1cnn(-c2ccccc2)c(=O)c1Cl,u,229%,16µM*,u,u,16µM*
COc1ccc(/C=N\NC(=O)c2c(C)nc3ccc(Br)cn23)cc1,75,-3%,0.58µM*,u,0.58µM*,0.73µM*
O=C(Nc1cccc(Cl)c1)c1ccc2sc([C@@H]3O[C@H](CO)[C@H](O)[C@H](O)[C@H]3O)nc2c1,2,-4%,16%,6%,0%,-1%
CC1(OC(=O)CCc2ccccc2)C(=O)C=C2C=C(c3ccc(C#N)cc3)N(C3CC3)C=C2C1=O (stereo not given),5,-29%,-5%,-2%,-28%,u
COc1cc(CSc2nnnn2-c2ccc(C)cc2)cc(OC)c1OC,-77*,20%,0%,u,5.8µM*,5µM*
O=c1c2ccccc2nc(/C=C/c2cccnc2)n1CCc1ccccc1,-71*,0%,u,u,15µM*,13µM*
CCOc1ccc(N2CC(c3nc4ccc(C)cc4[nH]3)CC2=O)cc1 (stereo not given),x,23%,x,x,x,x
CCOC(=O)c1c(NC(=O)C(=O)N/N=C/c2ccccc2OC)sc2c1CCCCC2,8,26%,1%,-2%,u,-19%
O=C(CSc1ncnc2ccccc12)Nc1cccc(S(=O)(=O)N2CCOCC2)c1,u,1%,-10%,-4%,-19%,16µM*
O=C(C1CCN(S(=O)(=O)c2cccc3nsnc23)CC1)N1CCc2ccccc2C1,-63*,0%,-4%,-4%,u,u
CN(Cc1ccc(C(C)(C)C)cc1)C(=O)CNC(N)=O,x,-21%,x,x,x,x
CCSc1nccc(-c2nn(-c3ccc(C)cc3)ccc2=O)n1,-3,0%,9.2µM*,10µM*,6.5µM*,6.5µM*
Cn1c(=O)c2cc(C(=O)N3CCN(c4cccc(C(F)(F)F)c4)CC3)sc2c2ccccc21,x,1%,x,x,u,3.7µM*
O=C(/C(=C/O)N=Nc1ccccc1)c1cccs1,-74*,-13%,u,16µM*,u,u
COc1ccc2[nH]cc(CCNc3ncnc4ccc(-c5ccccc5OC)cc34)c2c1,x,-2%,x,x,u,u
O=C1NC(Cc2ccc(O)cc2)c2nc3cc(F)c(F)cc3c(=O)n2-c2ncccc21 (stereo not given),-23,26%,21µM*,u,-9%,-18%
CCC(=O)N1CCN(c2ccc(NC(=O)COc3ccc(CC)cc3)cc2)CC1,-9,-3%,3%,-18%,-19%,21µM*
CCOc1ccccc1NC(=O)c1nn(C)c2c1CSc1ccccc1-2,x,12%,x,x,u,18µM*
Cc1cn2c(=O)cc(CN3CC(=O)N(C)c4ccccc4C3=O)nc2s1,x,24%,x,x,x,x
Cc1cccc(C(=O)Nc2sc3c(c2C(N)=O)CCCCC3)c1,x,10µM*,x,x,x,x
O=C(NCC(c1ccc(F)cc1)N1CCOCC1)c1cccnc1Sc1ccccc1 (stereo not given),10,9%,-1%,0%,-20%,u
CCOc1ccc(N=Nc2ccc(O)c3ncccc23)cc1,82,0%,u,u,u,u
O=C(NCc1ccc(F)cc1)N1CCC(OC2CCN(Cc3ccccc3)CC2)CC1,x,23%,x,x,x,x
COc1cc(-c2nc(-c3ccccc3)c(-c3cccs3)[nH]2)cc(OC)c1OC,u,-16%,u,0%,16µM*,23µM*
SMILES,IL1B secr inh,ALOX12 inh,HT1080 IDH1KD tx,HT1080-NT tox,TDP1 cell CPT,TDP1 cell noCPT
COc1ccc(C(O)(C(C)C)C(CN2CCOCC2)c2ccc(Cl)cc2)cc1 (stereo not given),-17,-8%,7%,-20%,u,18µM*
CC1=NN(C(N)=S)C(=O)C1N=Nc1ccccc1Cl (stereo not given),-7,-16%,4%,-1%,5.8µM*,2.9µM*
c1ccc(-c2csc3ncnc(NCCN4CCOCC4)c23)cc1,-11,0%,u,u,12µM*,9.2µM*
CCOc1ccc(NC(=O)C(C)Sc2ncnc3nc[nH]c23)cc1 (stereo not given),x,-3%,x,x,x,x
COc1ccc(C2C(C#N)=C(N)N(c3sc4c(c3C#N)CCCC4)C3=C2C(=O)CC(C)(C)C3)cc1 (stereo not given),-2,x,-1%,2%,21µM*,u
CCCN(CC(=O)Nc1ccccc1OC)C(=O)C1=COCCO1,0,-1%,3%,0%,-13%,3%
Cc1cccc(NC(=S)NC2CCCC2)c1C,-1,u,-2%,5%,1%,0%
O=[N+]([O-])c1ccc(O)c(-c2nn[nH]n2)c1,7,0%,13%,5%,18µM*,u
O=C(C(c1ccccc1)c1ccccc1)N1CCC(c2nc(-c3ccccc3Cl)no2)CC1,-13,6%,-4%[9.24 µM],u,23µM*,u
CC(C)COc1ccc(C/C(N)=N/n2cnnc2)cc1,11,3%,-9%,-6%,5.2µM*,5.8µM*
CC(C)n1cncc1CN1CCC2(CCCO2)CCC1=O (stereo not given),x,16%,x,x,x,x
O=C1c2cccnc2C(=O)N1Cc1ccc(Cl)cc1,12,0%,7%,0%,-15%,-11%
COc1ccc(N(C)C(=O)c2ccc3c(Cl)c4c(nc3c2)CCCC4)c(OC)c1,u,-10%,u,u,u,-29%
CCNC(=S)Nc1ccc(Cc2nc3ccccc3[nH]2)cc1,38,8%,2%,0%,4%,2%

# Source: PubChem BioAssay (National Center for Advancing Translational Sciences (NCATS))
